Rows were chosen to be rich in hits. Some 4% of all compounds tested hit in one or more screens of this group.
TRHR PAM – qHTS for Small Molecule Agonists and Allosteric Enhancers of Human TRH Receptor: Primary Screen for Enhancers; AID 493056, 2011; enhancement, % at 2 µM; Thyrotropin-releasing hormone receptor (Homo sapiens), P34981; 360,000 tested, 0.66% active; TRHR cells, fluo-8 calcium fluorescence, EC20 TRH enhancement; in the data active = enhancement above about 30%
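TRHR-expressing cells loaded with fluo-8 calcium dye were read kinetically (ex 480/em 530) during compound addition, then stimulated with an EC20 of TRH (10 nM final). Enhancement of the Gq-mediated intracellular calcium response was scored.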
D1 agonist – Allosteric Agonists of the Human D1 Dopamine Receptor: qHTS. activation, % at 2 µM. D(1A) dopamine receptor (Homo sapiens), P21728. HEK293 T-REx D1 cells, calcium flux, agonist mode. 360,000 tested, 1% active
Target sequence (P21728 whole entry, looked up): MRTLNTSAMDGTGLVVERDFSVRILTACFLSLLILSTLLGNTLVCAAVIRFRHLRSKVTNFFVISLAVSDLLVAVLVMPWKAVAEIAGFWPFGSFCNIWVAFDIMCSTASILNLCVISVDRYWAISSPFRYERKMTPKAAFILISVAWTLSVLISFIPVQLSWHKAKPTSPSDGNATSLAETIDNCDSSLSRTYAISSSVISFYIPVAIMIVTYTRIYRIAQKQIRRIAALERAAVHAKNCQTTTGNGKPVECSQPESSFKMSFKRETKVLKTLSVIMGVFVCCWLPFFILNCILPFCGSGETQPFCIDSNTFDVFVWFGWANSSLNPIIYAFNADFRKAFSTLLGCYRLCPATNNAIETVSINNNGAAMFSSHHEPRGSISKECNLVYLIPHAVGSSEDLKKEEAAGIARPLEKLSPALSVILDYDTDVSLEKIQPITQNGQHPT
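Agonism was scored from calcium flux recorded over 180 s (1 read/s) after pintool compound addition, following a 10-cycle baseline. Cells were inducible force-coupled HEK293 TREx D1, plated overnight at 30 C and loaded with no-wash calcium dye.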
Glioma ERSR ind – qHTS for Inducers of the Endoplasmic Reticulum Stress Response (ERSR) in Human Glioma: qHTS; U87-MG GRP78 promoter luciferase reporter, 16 h; Potency, µM, usual class: activators; 420,000 tested, 0.02% active; AID 602332, 2012; active = well fitted activation curve with a large enough effect; inconclusive = small, poorly fitted or top-dose-only effect; inactive = no such curve, though single readings can be large or run the other way; note: series mostly up to about 76 µM; nearly all actives have a fitted effect of over 35% in size
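Stably transfected U87-MG glioma cells carrying a GRP78-based luciferase sensor; 16 h compound incubation. Luminescence end-point read 10 min after Bright-Glo addition at room temperature.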
D1 potentiator – Potentiators of Human D1 Dopamine Receptor: qHTS; D(1A) dopamine receptor (Homo sapiens), P21728; HEK293 TREx D1 cells, calcium flux, dopamine EC20 potentiation; potentiation, % at 10 µM; 360,000 tested, 0.036% active; in the data active = potentiation above about 30%
D1 antag – Antagonist of Human D 1 Dopamine Receptor: qHTS; D(1A) dopamine receptor (Homo sapiens), P21728; AID 504652, 2011; activity change, negative = inhibition, % at 10 µM; HEK293 TREx D1 cells, calcium flux, dopamine EC80; active compounds read low; 360,000 tested, 3.2% active; in the data active = activity change below about -30%
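Antagonism measured as reduced calcium response to an EC80 dopamine addition following 180 s compound pre-read; cells were inducible HEK293 Trex D1 plated overnight at 30 C, read kinetically at 1 cycle/sec.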
TRHR agonist – qHTS for Small Molecule Agonists and Allosteric Enhancers of Human TRH Receptor: Primary Screen for Agonists. Thyrotropin-releasing hormone receptor (Homo sapiens), P34981. TRHR cells, calcium flux fluo-8, FDSS agonist mode. activation, % at 2 µM. 360,000 tested, 0.18% active. AID 493084, 2011
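Read-out: compound-evoked intracellular calcium rise in TRHR cells, fluo-8 dye, kinetic FDSS fluorescence at 1 s/cycle following a 10-cycle baseline. Cells cultured overnight before dye loading (30 min–1.5 h, RT).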
A number is an active result; – = inactive; ? = inconclusive; · = not tested or not shown; ! = not confirmed by another sample. Cut-off read from the data, not from the text of the source, unless noted: active = activation above about 30%; inactive = the rest.

SMILES	TRHR PAM	D1 agonist	Glioma ERSR ind	D1 potentiator	D1 antag	TRHR agonist
Cc1ccc(C(=O)N/N=c2\oc3ccccc3cc2C(N)=O)cc1	–	–	–	–	–	–
Cc1ccc(CNC(=O)CCSCc2cnn(-c3ccccc3)c2-n2cccc2)cc1	–	–	–	–	-34.0	–
Cc1ccc(NC(=O)CN(C)C(=O)c2cccc(-n3cccc3)c2)cc1	–	–	–	–	-40	–
O=C(C1CCN(S(=O)(=O)c2cccc3nonc23)CC1)N1CCN(c2ccccc2F)CC1	–	–	–	–	-37	–
Cc1ccc(SCc2[nH]nc3c2C2(C(=O)Nc4ccc(F)cc42)C(C#N)=C(N)O3)cc1 (configuration not stated)	–	–	–	–	–	–
CCc1ccc(-c2nc(CN3CCC(C(=O)NCc4ccc(F)cc4)CC3)c(C)o2)cc1	–	33.3	–	–	–	–
Cn1cc(CN2CCN(c3ncccn3)CC2)c(-c2cccc(Cl)c2)n1	–	–	–	–	–	–
c1ccc(COc2ccc(OCCCCN3CCCCC3)cc2)cc1	–	42	–	–	-35	–
CSCCC(NS(=O)(=O)c1cccs1)C(=O)Nc1ccc(C)c(Cl)c1 (configuration not stated)	–	–	–	–	-38.8	–
N#C/C(=C/c1ccc(Sc2nc3ccccc3[nH]2)o1)c1ccccc1F	–	39.0	–	–	–	–
COC(=O)c1[nH]c2cccc(OC)c2c1NC(=O)CCN1CCN(c2ccccc2OC)CC1	–	–	–	–	-39	–
COC(=O)c1ccc(C23CC4(C2)[C@H](CN(C)[C@@H]4c2ccccc2)C3c2ccc(C(F)(F)F)cc2)cc1 (some centres not stated)	–	–	–	–	-52.1	–
CCOc1ccccc1NC(=O)C(OC(=O)c1cnc(C)cn1)c1ccccc1 (configuration not stated)	·	·	–	·	·	·
O=C(CNC(=O)c1ccc(Cl)cc1)Nc1ccccc1C(F)(F)F	–	–	–	–	–	–
COC(=O)c1sc(NC(=O)c2ccco2)nc1C	–	–	–	–	–	–
COc1ccccc1NC(=O)c1oc2ccccc2c1NC(=O)c1ccc(S(=O)(=O)N(C)C)cc1	–	–	–	–	–	–
O=C(CCSCc1cnn(-c2ccccc2)c1-n1cccc1)NCc1ccc(Cl)cc1	–	–	–	–	-51.7	–
COc1ccc(N(C)S(=O)(=O)c2cccc(C(=O)NC3=NCCS3)c2)cc1	–	–	–	–	-39	–
COc1ccccc1C(=O)NCC(=O)N/N=C/c1ccncc1	–	–	–	–	–	–
Cc1ccc(N/C(N)=N/c2nc(C)cc(N3CCCCC3)n2)c(C)c1	–	–	–	–	-99	–
COc1ccc(C(=O)NNC(=O)c2ccc3ccccc3c2)cc1	·	·	–	·	·	·
O=C(CCc1ccccc1)NC(NC(=S)Nc1ccc(Cl)cc1)C(Cl)(Cl)Cl (configuration not stated)	–	–	–	–	-36	–
c1ccc(Cc2noc(CN3CCN(Cc4ccc5c(c4)OCO5)CC3)n2)cc1	–	–	–	–	–	–
CCC(=O)Nc1ccc(C(=O)CSc2nnc(-c3cccnc3)o2)cc1	–	–	–	–	–	–
Cc1ccc(NC(=S)NC2CC3CCC(C2)N3Cc2ccco2)c(C)c1 (configuration not stated)	–	–	–	–	-43.1	–
SMILES	TRHR PAM	D1 agonist	Glioma ERSR ind	D1 potentiator	D1 antag	TRHR agonist
O=C(Nc1ccc(Cc2ccncc2)cc1)c1cccc([N+](=O)[O-])c1	–	–	–	–	–	–
Cn1c(CCN2CCCCC2)nc2cc(NS(=O)(=O)c3ccc(Cl)cc3)ccc21	–	–	–	–	–	–
CCS(=O)(=O)c1ccc2oc(Nc3ccc(C(C)C)cc3)nc2c1	–	–	–	–	–	–
CN(C)/N=C/C=C1\CCC/C(=C\c2ccc(F)c(F)c2)C1=O	–	–	?	–	·	–
Cc1ccc(Cl)c(OCCN2CCCC(C)C2)c1 (configuration not stated)	–	–	–	–	-71	–
CC(C)(CNC(=O)c1ccc(S(=O)(=O)Nc2cccc(C(F)(F)F)c2)cc1)N1CCOCC1	35	–	–	–	–	–
CCOc1ccc(CNC(=O)c2oc3c(c2C)-c2nn(Cc4cccc(Cl)c4)cc2CC3)cc1	–	–	–	–	–	–
O=C(CCn1cncn1)N1CCCC(N2CCN(c3cccc(C(F)(F)F)c3)CC2)C1 (configuration not stated)	–	–	–	–	-44	–
CCOc1ccccc1NC(=O)C(OC(=O)C1CC1)c1ccccc1 (configuration not stated)	–	30.4	–	–	–	–
CS(=O)(=O)Nc1ccc(C(=O)NCCSC2CCCCC2)cc1	–	–	–	–	–	–
Clc1c(CSc2nc3ccccc3o2)nc2ccccn12	–	–	–	–	-39	–
COC(=O)c1cc(NC(=O)CSc2ncn[nH]2)ccc1Cl	–	–	–	–	-44	–
CCOC(=O)c1cn[nH]c1NC(=S)Nc1ccc(OC)cc1	–	–	–	–	-39	–
COc1ccc(CC2S/C(=N/N=C/c3ccc(O)cc3)NC2=O)cc1 (configuration not stated)	–	–	–	–	–	–
CCCOc1ccc(C(=O)Nc2ccc(Cl)cn2)cc1	–	–	–	–	-49.8	–
CC(=O)N1CCCc2cc(S(=O)(=O)NCc3cccc(C)c3)ccc21	–	–	–	–	–	–
CCn1c(=O)c2c(nc3n2CCCN3c2cccc(C)c2)n(C)c1=O	–	–	–	–	-31	–
CC(C)c1ccc(OCC(=O)NCC(c2ccc(Cl)cc2)N2CCOCC2)cc1 (configuration not stated)	–	–	–	–	–	–
O=C(Nc1ccnn1C1CCN(Cc2ccccn2)CC1)c1cccc(F)c1	–	–	–	–	-38.1	–
O=S(=O)(c1ccc(NC(=S)N/N=C/c2ccc(N3CCOCC3)cc2)cc1)N1CCOCC1	–	–	–	–	-44	–
Fc1ccc(NC(=S)NN2CCOCC2)cc1Cl	–	–	–	–	-32	–
N/C(=N\OC(=O)C1CCCCC1)c1ccc(Cl)cc1	–	–	–	–	–	–
O=C(C1CCN(S(=O)(=O)c2cccc3nsnc23)CC1)N1CCc2ccccc2C1	–	–	–	–	-44	–
COc1cc(NC(=O)COC(=O)c2ccc(S(=O)(=O)N3CC(C)CC(C)C3)cc2)c(C)cc1[N+](=O)[O-] (configuration not stated)	–	–	–	–	–	–
Cc1ccc2cc(CN(Cc3ccco3)C(=O)NC3CCCCC3)c(=O)[nH]c2c1C	–	–	–	–	–	–
CCN(C(=O)c1ccc(S(=O)(=O)N2CCCC2)cc1)C1CCS(=O)(=O)C1 (configuration not stated)	–	–	–	–	–	–
CC(NO)/C(=N\O)c1cccs1 (configuration not stated)	–	–	–	–	–	–

Bioassay records as filed in PubChem BioAssay.
